The record followed here is PubChem BioAssay (NCI).

Molecules are shown by their SMILES. Compounds without any hit were thinned out: in the full panel of roughly 83,000, 20% have a hit.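 Testing used 96-well plates and a 48-hour single-concentration exposure. Example: -40 means 40% of the starting cells died.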 Values without a mark were called inactive. Activity calls are given as the source filed them. Rule for the calls: active = growth percent below 10; inactive = the rest.

Some test systems named below: EKVX NSCLC; SN12C renal; UO-31 renal; TK-10 renal; ACHN renal; CAKI-1 renal; A498 renal; CCRF-CEM leukemia; MOLT-4 leukemia; SR leukemia.
Holding throughout (experiment): NCI-60 one-dose screen, 48 h (100 = growth as untreated, 0 = no growth, -100 = all killed)
Holding throughout (settings): 10 µM unless noted

As to `O=C(/C=C/c1cccc(Cl)c1)OCc1ccc2cc1OCC#C/C=C\C#CCO2`, the growth is 115% in the assay with EKVX NSCLC; 95.7% with SN12C renal; 80.2% in the assay on UO-31 renal; 122% in the assay on TK-10 renal; 99.4% with ACHN renal; 101% in the assay with CAKI-1 renal. Besides, the growth in the assay on A498 renal is 76.7%; with CCRF-CEM leukemia, 84%; with MOLT-4 leukemia, 73.2%; in the assay on SR leukemia it was 63%.

In the case of `COc1cc(C2C(C#N)=C(N)OC3=C2C(=O)c2ccccc2C3=O)cc(OC)c1O` (stereo not given), the growth in the assay with EKVX NSCLC is 78.9%; in the assay on SN12C renal, 47.5%; with UO-31 renal, 36%; in the assay on TK-10 renal, 70.1%; in the assay on ACHN renal it was 41.2%; in the assay with CAKI-1 renal, 38.8%. In addition, the growth with A498 renal is -8.45% (active); in the assay with CCRF-CEM leukemia, 106%; with MOLT-4 leukemia it was 105%; in the assay with SR leukemia, 38.1%.

Take `Cc1sc2ncn(CC(=O)Nc3ccc(S(N)(=O)=O)cc3)c(=O)c2c1C`: the growth is 95.8% in the assay with EKVX NSCLC; 98.6% with SN12C renal; 73.1% with UO-31 renal; 109% in the assay on TK-10 renal; 103% in the assay on ACHN renal; 95.4% in the assay on CAKI-1 renal. The growth is 100% in the assay with A498 renal, 105% in the assay on CCRF-CEM leukemia, 102% with MOLT-4 leukemia and 117% in the assay on SR leukemia.

Take `COc1cc([C@@H]2NC(=O)NC(C)=C2C(=O)Nc2nc(-c3ccc(Cl)cc3)cs2)ccc1O`: the growth in the assay on EKVX NSCLC is 91.1%; in the assay with SN12C renal, 97.4%; in the assay on UO-31 renal, 69%; with TK-10 renal, 103%; in the assay with ACHN renal, 98.3%; with CAKI-1 renal, 83%. The growth in the assay with A498 renal was 102%; with CCRF-CEM leukemia it was 132%; in the assay with MOLT-4 leukemia, 100%; in the assay on SR leukemia, 106%.

For `CC(=O)c1ccc(NC(=O)Nc2ccc(S(=O)(=O)Nc3ccc(Cl)nn3)cc2)cc1`, the growth is 99% in the assay with EKVX NSCLC; 97.9% with SN12C renal; 78.5% in the assay on UO-31 renal; 119% in the assay with TK-10 renal; 103% with ACHN renal; 93% in the assay on CAKI-1 renal. The growth in the assay on A498 renal was 84%; in the assay with CCRF-CEM leukemia, 116%; with MOLT-4 leukemia it was 104%; in the assay with SR leukemia, 117%.

Turning to `C1CCN(c2nc(N3CCCCC3)nc(N3CCOCC3)n2)CC1`, the growth with EKVX NSCLC was 85.4%; in the assay with SN12C renal, 96.5%; in the assay on UO-31 renal, 99.5%; in the assay on TK-10 renal, 92.1%; in the assay with ACHN renal it was 116%; in the assay with CAKI-1 renal, 85.6%. For the same molecule, the growth in the assay with A498 renal is 109%; with CCRF-CEM leukemia, 92.6%; in the assay on MOLT-4 leukemia, 81.5%; in the assay on SR leukemia, 89.4%.

Turning to `COc1cc(C2C3=C(COC3=O)N(CCO)c3cc4c(cc32)OCCO4)cc(OC)c1O` (stereo not given), the growth is 41% with EKVX NSCLC; 39.8% with SN12C renal; 60.3% with UO-31 renal; 47.4% in the assay with TK-10 renal; 37.2% in the assay with ACHN renal; 39.8% with CAKI-1 renal. The growth in the assay on A498 renal is 25.5%; in the assay with CCRF-CEM leukemia it was 15.5%; in the assay with MOLT-4 leukemia, 29.7%; in the assay with SR leukemia, 23%.

For `CCC(C)(C)C(=O)O[C@H]1C[C@@H](C)C=C2C=C[C@H](C)[C@H](CC[C@@H]3CC=CC(=O)O3)[C@H]21`, the growth is 107% in the assay on EKVX NSCLC; 62.8% in the assay on SN12C renal; 76% in the assay on UO-31 renal; 109% with TK-10 renal; 70.9% with ACHN renal; 84.5% in the assay with CAKI-1 renal. Moreover, the growth is 107% with A498 renal, 3.21% (active) with CCRF-CEM leukemia, 1.21% (active) in the assay with MOLT-4 leukemia and 7.49% (active) in the assay on SR leukemia.

For the molecule `COc1cc(/C=C/C(=O)c2ccc(Nc3nc(NCCO)nc(N4CCOCC4)n3)cc2)cc(OC)c1OC`, the growth was 21.7% in the assay on EKVX NSCLC; 16.3% with SN12C renal; 25.4% with UO-31 renal; 35.3% with TK-10 renal; 23.3% with ACHN renal; 23.6% in the assay on CAKI-1 renal. For the same molecule, the growth was 2.25% (active) in the assay on A498 renal, 3.64% (active) in the assay with CCRF-CEM leukemia, 0.216% (active) in the assay on MOLT-4 leukemia and 17.4% with SR leukemia.

In the case of `COc1ccc(CCN2C(=O)CCSC2=S)cc1`, the growth in the assay with EKVX NSCLC was 101%; with SN12C renal, 46.4%; with UO-31 renal, 59.9%; with TK-10 renal it was 39.1%; with ACHN renal it was 42.3%; with CAKI-1 renal, 44.8%. Also, the growth is 82.9% with A498 renal, 30% in the assay on CCRF-CEM leukemia, 64.1% in the assay with MOLT-4 leukemia and 18.1% in the assay with SR leukemia.

On to `NCCOc1ccccc1/C=C1\c2ccccc2-c2ccc([N+](=O)[O-])cc21`, for which the growth with EKVX NSCLC was 54.9%; in the assay on SN12C renal, -17.9% (active); with UO-31 renal, -7% (active); in the assay on TK-10 renal, -1.56% (active); in the assay with ACHN renal, -73.6% (active); in the assay on CAKI-1 renal, 1.27% (active). The growth is 25.1% in the assay on A498 renal, 0.81% (active) with CCRF-CEM leukemia, -14.1% (active) with MOLT-4 leukemia and -23.7% (active) in the assay on SR leukemia.

As to `CC(=O)c1ccc(Nc2nc(NCCO)nc(Nc3ccc(Cl)cc3)n2)cc1`, the growth was 80.2% in the assay with EKVX NSCLC; 95.8% in the assay with SN12C renal; 81.3% in the assay on UO-31 renal; 108% in the assay with TK-10 renal; 87.8% with ACHN renal; 92.1% with CAKI-1 renal. The growth is 72.9% with A498 renal, 89.4% in the assay on CCRF-CEM leukemia, 83.9% in the assay with MOLT-4 leukemia and 64.7% in the assay on SR leukemia.

Consider `COc1ccc(N)c(-c2cc3c(c4c2[nH]c2ccc(OC)cc24)CCCC3)c1`, for which the growth in the assay with EKVX NSCLC was 72.5%; in the assay on SN12C renal, 87.8%; in the assay with UO-31 renal, 57.6%; in the assay on TK-10 renal it was 114%; in the assay with ACHN renal, 89.4%; in the assay with CAKI-1 renal, 67.1%. In addition, the growth was 88.8% in the assay on A498 renal, 55.4% in the assay with CCRF-CEM leukemia, 68.8% with MOLT-4 leukemia and 79.1% with SR leukemia.
